# From PubChem BioAssay (NCI)
# The panel holds about 83,000 compounds, 20% with a hit somewhere; the sample as a whole holds those more often.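 In brief: 96-well plates, 48 h treatment, single concentration, percent growth endpoint.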 Values without a mark were called inactive. The source made the active and inactive calls. Rule for the calls: active = growth percent below 10; inactive = the rest.
# Key:
# Experiment in all cases: NCI-60 one-dose screen, 48 h (100 = growth as untreated, 0 = no growth, -100 = all killed)
# NCI-H23 lung = details: 10 µM unless noted
# NCI-H226 lung = details: 10 µM unless noted
# NCI-H322M lung = details: 10 µM unless noted
# HOP-62 NSCLC = details: 10 µM unless noted
# NCI-H460 lung = details: 10 µM unless noted
# HOP-92 NSCLC = details: 10 µM unless noted
# NCI-H522 lung = details: 10 µM
# 786-0 renal = details: 10 µM unless noted
# COLO 205 colon = details: 10 µM unless noted
# K-562 leukemia = details: 10 µM unless noted
# MALME-3M melanoma = details: 10 µM unless noted
# MDA-MB-231 breast = details: 10 µM unless noted
# SF-268 CNS = details: 10 µM unless noted
# SF-295 CNS = details: 10 µM unless noted
# SF-539 CNS = details: 10 µM unless noted
# UACC-257 melanoma = details: 10 µM unless noted
# M14 melanoma = details: 10 µM unless noted
# DU-145 prostate = details: 10 µM unless noted
# RXF 393 renal = details: 10 µM unless noted
SMILES,growth (NCI-H23 lung),growth (NCI-H226 lung),growth (NCI-H322M lung),growth (HOP-62 NSCLC),growth (NCI-H460 lung),growth (HOP-92 NSCLC),growth (NCI-H522 lung),growth (786-0 renal),growth (COLO 205 colon),growth (K-562 leukemia),growth (MALME-3M melanoma),growth (MDA-MB-231 breast),growth (SF-268 CNS),growth (SF-295 CNS),growth (SF-539 CNS),growth (UACC-257 melanoma),growth (M14 melanoma),growth (DU-145 prostate),growth (RXF 393 renal)
O=C(N/N=C/c1cccc(O)c1)c1ccc(C(F)(F)F)nc1Nc1cccc(C(F)(F)F)c1,13.4%,12.6%,-6.79% (active),-32.9% (active),11.5%,-28.4% (active),-7.57% (active),-13.8% (active),-0.875% (active),5.13% (active),1.33% (active),-26.8% (active),17.6%,-39.3% (active),7.23% (active),19.6%,35.7%,,
O=c1[nH]cc(Nc2cc(Cl)c3nonc3c2[N+](=O)[O-])c(=O)[nH]1,91.2%,92.3%,110%,102%,107%,95.5%,98%,105%,109%,108%,109%,104%,126%,-37.1% (active),101%,25.2%,99.7%,111%,
CCCn1c(N)c(C(=O)CNc2ccc(I)cc2)c(=O)[nH]c1=O,89.8%,62.7%,62%,54.9%,28.6%,95.4%,50.9%,47.1%,75.5%,43.5%,80.7%,67.5%,46.1%,54.2%,57.5%,72.1%,56.2%,57.3%,
C=CCNC(=O)/C(=C/c1cccc([N+](=O)[O-])c1)NC(=O)c1ccccc1,98.6%,90.5%,107%,92.4%,111%,91.9%,97.5%,84.7%,120%,108%,102%,116%,99%,103%,92.5%,7.53% (active),88.8%,116%,
COc1ccc(CNC(=O)c2c(C)n([O-])c3cc(F)c(F)cc3[n+]2=O)cc1,41.9%,99.6%,97.1%,107%,97.2%,89.1%,77.9%,92.9%,131%,46.5%,111%,76.3%,88.7%,57.1%,96.9%,98%,90.5%,,
c1ccc2nc(N/N=C3\CCCCC3C3CCCCC3)ccc2c1 (stereo not given),40.1%,53.8%,64.5%,8.28% (active),39.7%,-11.3% (active),60%,48.6%,41%,12.3%,46.6%,60.8%,66.8%,25.9%,58.8%,72.1%,72.1%,,
O=C(COc1cccc(/C=C2\Cc3ccccc3C2=O)c1)c1ccc(Cl)cc1,96.1%,105%,131%,98%,117%,86.6%,81.1%,97.8%,142%,100%,90%,84.1%,117%,124%,95.6%,96.4%,105%,,
O=[N+]([O-])c1cc([N+](=O)[O-])c(N2CCCC2)cc1NN=C(c1ccc(O)cc1)c1ccc(O)cc1,9.44% (active),94.8%,91.7%,23.3%,9.13% (active),87.7%,-42% (active),0.661% (active),30.6%,,140%,93.6%,77.3%,79.6%,61.9%,,7.88% (active),95.8%,-22.2% (active)
CCCCCCCCCCN1CCC(N2CCCCC2)CC1,38%,69.5%,88%,-64.7% (active),-37.9% (active),-12.4% (active),-59.7% (active),-93.1% (active),-85.7% (active),-75.6% (active),-43.9% (active),-36.3% (active),39.8%,2.51% (active),-80.4% (active),-91.2% (active),-79.4% (active),54.3%,
COc1ccc2c(c1)C(=Nc1cc(OC)c(OC)c(OC)c1)C(=O)N2,96.6%,97.1%,108%,36.1%,116%,56.8%,89.9%,104%,92.5%,102%,90.8%,103%,98%,171%,103%,102%,101%,,
O=C(/C=C/c1ccc([N+](=O)[O-])cc1)c1ccc2c3c(cccc13)CC2,67.9%,66.9%,78.4%,53.9%,38.4%,55%,70.4%,83.9%,49%,44.8%,79.7%,81.4%,80.9%,-17.9% (active),33.1%,3.27% (active),95.3%,38.7%,
Oc1ccccc1/C=N/N1CCCCCC1,101%,91.5%,108%,109%,127%,50.4%,104%,110%,122%,,,96.1%,99.9%,,113%,129%,118%,108%,101%
Cc1nn(-c2nc3ccccc3s2)c(C)c1Oc1ccccc1O,109%,80.5%,101%,53.3%,24.6%,93.2%,59.9%,89.2%,92.3%,31.8%,76.9%,70.8%,60.5%,58.8%,60.9%,104%,63.7%,68.2%,
CCCCN1c2nc3ccccc3cc2Sc2cc3ccccc3nc21,97.6%,93.2%,104%,90.7%,99%,28.4%,92.8%,98.5%,132%,99.4%,117%,76.4%,91.7%,768%,100%,104%,103%,,
C[C@]12CC[C@H](O)CC1=CC[C@@H]1[C@@H]2CC[C@]2(C)C(c3cccnc3)=CC[C@@H]12,68.3%,58.5%,84.1%,81.1%,66.5%,72.3%,35.7%,36.9%,95.1%,,70.8%,85.1%,79.5%,42%,31.8%,,71%,90.6%,
O=C(O)C1CCN(S(=O)(=O)c2ccc(-c3ccccc3)cc2)CC1,98.3%,90.6%,124%,112%,112%,90.8%,92.9%,103%,111%,109%,127%,98.7%,108%,192%,109%,56.2%,109%,114%,
O=C(O)CCNS(=O)(=O)c1ccc(-c2ccccc2)cc1,98.4%,92%,129%,103%,114%,83.9%,98.4%,106%,111%,114%,112%,123%,115%,131%,108%,87.5%,104%,127%,
